Assay results: PubChem BioAssay (NCI)
“And” between values parts separate entries of the source, which are not always exact repeats. Identical values can stand only once. The panel holds about 83,000 compounds, 20% with a hit somewhere; the sample as a whole holds those more often.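 For each line, cells grew in 96-well plates with the test compound present at a single concentration for 48 hours.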 A number with no mark means an inactive call. The source made the active and inactive calls. The calls were made as follows: active = growth percent below 10; inactive = the rest.

What follows are molecules tested on MDA-MB-468 breast (assay: NCI-60 one-dose screen, 48 h (100 = growth as untreated, 0 = no growth, -100 = all killed)). Settings: 10 µM unless noted.

Row | SMILES | growth
1 | C#C[C@]1(O)CC[C@H]2[C@@H]3CC=C4c5sc(-c6ccc7c(c6)OCO7)nc5CC[C@]4(C)[C@H]3CC[C@@]21C | 51.5%
2 | Nc1nc2ncc(CNc3ccc(C(=O)N[C@@H](CCc4nn[nH]n4)C(=O)O)cc3)nc2c(=O)[nH]1 | 93.9% and 98.6%
3 | CCOc1ccc(Cc2nccc3cc(OCC)c(OCC)cc23)cc1OCC | 61.4%
4 | COc1ccc(-c2cc(-c3cccnc3)nc3sc4c(=O)[nH]c(-c5ccc(Cl)cc5)nc4c23)cc1OC | 97.8%
5 | N#C/C(=C\c1ccc(-c2ccc(Cl)cc2)o1)c1nc(-c2ccco2)cs1 | -26.7% (active)
6 | Nc1n[nH]c2cccc(C#Cc3cccc(NC(=O)c4cccc(C(F)(F)F)c4)c3)c12 | 79.3%
7 | Cc1ccc2c(Cn3cc(CSc4nc5ccccc5o4)nn3)cc(=O)oc2c1 | 113%
8 | N#Cc1cn(Cc2ccc(Cl)cc2Cl)c(C(=O)c2ccc(Br)cc2)c1N | 75.5%
9 | Cc1ccccc1NC(=O)Cn1cc(CN2CCN(c3ccnc4cc(Cl)ccc34)CC2)nn1 | 93%
10 | Nc1ccc(-c2cc3c(Nc4ccc(Oc5cccc(C(F)(F)F)c5)c(Cl)c4)ncnc3s2)cc1 | -9.82% (active)
11 | COc1ccc(C(=O)NC(=O)Nc2ccc3c(c2)NC(=O)/C3=C\c2[nH]c(C)c(C(=O)O)c2C)c(F)c1 | 12.3%
12 | COc1ccc(-c2nn(-c3ccc(NC(=O)c4ccc(Cl)c(C(F)(F)F)c4)cc3)cc2-c2ccncc2)cc1Cl | 9.51% (active)
13 | C[PH+](c1nc2ccccc2nc1[PH+](C)C(C)(C)C)C(C)(C)C.C[PH+](c1nc2ccccc2nc1[PH+](C)C(C)(C)C)C(C)(C)C.[Au+].[Cl-] (stereo not given) | -80.7% (active)
14 | O=C(NCc1cn(Cc2cccc(Oc3ccccc3)c2)nn1)c1cccnc1Nc1ccccc1 | 18.1%
15 | COc1cc(-c2cc(=O)oc3cc(O)ccc23)c(OC)c2c1OCO2 | 67.7%
16 | CCCCc1nc(Cl)c(C2CC(c3ccc(S(N)(=O)=O)cc3)=NN2c2ccc(C#N)cc2)[nH]1 (stereo not given) | 64.5%
17 | COc1ccc(C2C(C#N)=C(N)Oc3c2sc2c(Br)cccc32)cc1 (stereo not given) | 3.82% (active)
18 | COC(=O)c1nc(=S)[nH]c(C(=O)OC)c1C(=O)c1ccc2ccccc2c1 | 90%

Row | SMILES | growth
19 | CNCc1cccc2c1OCCOCCOCCN(CCN1CCOCC1)S(=O)(=O)c1ccc(cc1)-c1cnc(N)c(n1)C(=O)N2 | 53.9%
20 | Nc1ccc2c(c1)C(=O)NC2=O | 75.4%
21 | COc1cc(-c2ccc(-c3ccc(C(=N)N)nc3)s2)cc(OC)c1OC | 22.4%
22 | CC1(C)N=C(N)N=C(N)N1c1ccc(CCCCc2ccccc2)c(Cl)c1 | -20.8% (active)
23 | c1cc(OCCN2CCCCCC2)ccc1CNc1ccc2nc(CCC3CCCCC3)[nH]c2c1 | 58.2%
24 | C/C=C/CSC(C)(C)C(=O)NC | 96.4%
25 | O=C1c2c(O)cc(O)cc2OC(c2ccc(O)c(O)c2)C1O (stereo not given) | 112%
26 | COc1cc(Oc2cc(-c3cccnc3)ccc2NC(=O)Nc2ccc(F)cc2F)cc(OC)c1OC | 97.7%
27 | Clc1ccc2[nH]c3c(NCCCN4CCOCC4)ncnc3c2c1 | 33.7%
28 | O=C(CN1C(=O)S/C(=C\c2ccccc2)C1=O)Nc1ccc(C(=O)/C=C/c2cc3ccccc3nc2Cl)cc1 | 63.1%
29 | S=C(SSC(=S)N1CCOCC1)N1CCOCC1 | 106%
30 | COC[C@]12CC[C@@H](C)[C@H](C)[C@H]1C1=CC[C@@H]3[C@@]4(C)CCCNC(C)(C)[C@@H]4CC[C@@]3(C)[C@]1(C)CC2 | -6.6% (active)
31 | COc1cc(OC)c(/C=C/c2ccc3ccccc3[n+]2C)c(OC)c1 | -13.7% (active)
32 | C=C(C)[C@@H]1CC[C@]2(C(=O)OC)CC[C@]3(C)[C@H](CC[C@@H]4[C@@]5(C)CC/C(=N\OCCC(=NCCC#N)NOCCC#N)C(C)(C)[C@@H]5CC[C@]43C)[C@@H]12 | 4.41% [100 µM] (active)
33 | COc1cccc(NC(=O)[C@H](C(C)C)n2c(=O)[nH]c3ccccc3c2=O)c1 | 101%
34 | Cc1c(O)cccc1O | 117%
35 | CN(CCn1sc(=O)n(Cc2ccccc2)c1=O)Cc1ccc2c(Cl)cc(Cl)c(O)c2n1 | 42.4%
